Experimental data taken from PMC4552634, “A New Set of Chemical Starting Points with Plasmodium falciparum Transmission-Blocking Potential for Antimalarial Drug Discovery” (PLoS ONE, 2015).
The whole screen tested about 13,000 compounds, of which about 3,200 (25%) showed an effect of 50% or more. This is one part of the list.

What follows are compounds tested on P. falciparum stage V gametocytes. Details: 48 h, 5 µM; inhibitor.
Parameters: BacTiter-Glo ATP luminescence viability of purified stage V gametocytes in 384-well plates, per cent inhibition versus DMSO

| SMILES | % Inhibition |
| --- | --- |
| COc1ccc(O)c(C(=O)c2cnc3c(c2)c(-c2ccc(F)cc2)c(C#N)c(=O)n3C)c1 [TCMDC-124509] | -11.41% |
| NC1=NC(c2ccccc2)N(OCc2ccccc2)C(N)=N1 (stereo not shown) [TCMDC-131586] | -5.605% |
| COc1ccccc1CN1CCC(NC(=O)c2ccc(-c3cccc(C(F)(F)F)c3)s2)CC1 [TCMDC-134355] | 4.957% |
| O=C(NCc1ccccc1)C1Cc2c([nH]c3ccc(Br)cc23)C2(CCN(Cc3ccccc3)CC2)N1 (stereo not drawn) [TCMDC-141183] | 77.73% |
| O=C(N[C@@H](Cc1ccccc1)CN1CCC(Oc2ccc(F)cc2)CC1)c1ccc(OCCCN2CCCCC2)cc1 [TCMDC-135416] | 28.27% |
| Cn1c(NCc2cc(F)cc3c2OCOC3)nc2cc(Nc3ccnc(Nc4cccc(CS(C)(=O)=O)c4)n3)ccc21 [TCMDC-134151] | -2.358% |
| CN1CCN(c2ccnc3ccc(NC(=O)c4ccc(Cl)c(Cl)c4)cc23)CC1 [TCMDC-139350] | 4.304% |
| O=C(Nc1ccc(C(F)(F)F)cc1)NC1CCN(c2ccnc3ccccc23)C1 (stereo not shown) [TCMDC-133578] | 40.18% |
| CN(C)Cc1ccc2cc(NC(=O)c3ccc(-c4ccc(Cl)cc4)cc3)ccc2n1 [TCMDC-134644] | 5.45% |
| Cc1ccc(-c2cc(C(=O)Nc3ccc(S(=O)(=O)N4CCCCC4)cc3)[nH]n2)c(O)c1 [TCMDC-124305] | -41.04% |
| CC1(C)NC(N)=NC(=N)N1OCC1CCCCC1 [TCMDC-131616] | -0.7745% |
| N#Cc1cc(C(=O)c2cc(Br)ccc2O)cn(-c2cc(Cl)cc(Cl)c2)c1=O [TCMDC-125187] | -21.05% |
| COc1ccc(Nc2nccc(N3CCC(NC(=O)Nc4cccc(C(C)=O)c4)C3)n2)cc1 (stereo not shown) [TCMDC-133610] | -16.63% |
| O=c1cc(NCCCNCc2sc(Br)nc2Br)[nH]c2ccccc12 [TCMDC-140422] | -16.17% |
| COc1cccc(C(=O)C2CC2CN2CC=C(c3c(C)[nH]c4ccccc34)CC2)c1 (stereo not drawn) [TCMDC-136874] | 78.13% |
| O=C(/C=C/c1ccc(Cl)c(Cl)c1)NCCCCCN1CCC(NC(=O)Nc2cc(F)cc(F)c2)CC1 [TCMDC-135715] | -53.24% |
| Cc1ccc2nc(C)cc(Nc3ccccc3O)c2c1 [TCMDC-123660] | -31.17% |
| CC12CC3CC(C)(C1)CC(Nc1nc(N4CCOCC4)nc4ccccc14)(C3)C2 [TCMDC-123862] | -97.33% |
| OC(c1cccc(OCc2ccccc2)c1)C1CN(CCc2ccccc2)CCC1(O)c1ccccc1 (stereo not shown) [TCMDC-131997] | 1.971% |
| CC(=O)Nc1cccc(CN(Cc2ccc(-c3ccc(CNCc4cccnc4)cn3)cc2)C(=O)Cc2cccnc2)c1 [TCMDC-141604] | -7.365% |
| CN(C(=O)C(C)(C)Oc1ccc(Cl)cc1)C1CCN(CCCCCNC(=O)/C=C/c2ccc(Cl)c(Cl)c2)CC1 [TCMDC-139990] | 51.05% |
| COc1cc(F)c2ncc(Cl)c(CCN3CCC(NCc4ccc5c(n4)NC(=O)CO5)CC3)c2c1 [TCMDC-135621] | -16.17% |
| O=C(NCCCCN1CCC(c2ccc([N+](=O)[O-])cc2)CC1)c1ccc(NC(=O)c2ccc(Cl)cc2)cc1 [TCMDC-138350] | 25.02% |
| COCCNCc1ccc(-c2cccc(CNC3CCN(Cc4ccccc4)CC3)c2)cc1 [TCMDC-140482] | 107.8% |

| SMILES | % Inhibition |
| --- | --- |
| CCC(C)NS(=O)(=O)c1ccc2nc(Nc3ccc(C)cc3)n(C(C)C(C)(C)C)c2c1 (stereo not shown) [TCMDC-136230] | -32.2% |
| CCCCCCCCCCN1C(=O)C2C(CCCCNC(C)=O)NC3(C(=O)N(Cc4ccc(C(C)(C)C)cc4)c4ccccc43)C2C1=O (stereo not shown) [TCMDC-139772] | 47.42% |
| NC1CCN(CCNCc2cccc(-c3ccc(-c4nc5ccc(F)cc5[nH]4)cc3)c2)C1 (stereo not shown) [TCMDC-133857] | 75.97% |
| CN1CCN=C1c1ccc(NC(=O)Nc2ccc(C3=NCCN3C)cc2)cc1 [TCMDC-137204] | 15.96% |
| Cc1c(Oc2ccc(-n3ccnc3)cc2)ncnc1N1CCC2(CC1)CNCc1ccccc12 [TCMDC-137157] | 6.86% |
| COCn1ncc2cc(-c3cccc(NC(=O)c4csc(NC(C)=O)n4)c3)ccc21 [TCMDC-133146] | 24.99% |
| CCCNC(=O)c1cncc(-c2ccc(CNCCCc3ccccc3)cc2)c1 [TCMDC-134248] | 11.91% |
| COc1ccc2nccc([C@@H](O)CN3CCC(NC(=O)c4cc5c(F)cc(F)cc5[nH]4)CC3)c2n1 [TCMDC-134945] | -17.57% |
| CNCCNCc1ccc(-c2ccc(-c3nc4ccc(F)cc4[nH]3)s2)cc1 [TCMDC-132829] | 87.07% |
| CN1CCC(C(=O)N(Cc2ccc(-c3ccc(CNCCc4ccccc4)cn3)cc2)Cc2cccc(F)c2)CC1 [TCMDC-141553] | 18.34% |
| COc1cccc(C=Cc2nc(=O)c3ccccc3o2)c1OC [TCMDC-124577] | 34.84% |
| Oc1ccc(CCNCCCCNCCc2ccc(Cl)cc2)cc1O [TCMDC-131265] | 107% |
| Cc1c(-c2cccc(C(C)(C)NCCCN3CCCCC3)c2)cnc(N)c1C [TCMDC-138284] | 76.27% |
| O=C(C=Cc1ccc(Cl)c(Cl)c1)NCCCCCN1CCCC(CCCNS(=O)(=O)c2cccc(C(F)(F)F)c2)C1 (stereo not shown) [TCMDC-139593] | 101.3% |
| Cc1cccc2[nH]c(-c3cccc(-c4ccc(NC(=O)Cc5cnc[nH]5)cc4)c3)nc12 [TCMDC-136951] | 17.26% |
| CCN(CC)CCN(Cc1ccc(-c2ccc(C(F)(F)F)cc2)cc1)C(=O)Cn1c(CCc2cccc(F)c2F)nc(=O)c2sccc21 [TCMDC-140937] | 80.29% |
| O=C(Nc1nc2cc(S(=O)(=O)NCCc3ccc(F)cc3)ccc2n1CCCn1ccnc1)c1ccc(Cl)cc1 [TCMDC-141626] | 16.98% |
| COc1ccc(-c2ccc(NC(=O)c3cccc(C#N)c3)cc2)cc1CN1CCC(O)CC1 [TCMDC-132534] | -38.76% |
| CC(C)(C)c1ccc(CN2CCC(NC(=O)c3ccc(-c4ccccc4Cl)s3)CC2)cc1 [TCMDC-134351] | 7.857% |
| O=C(Nc1cccc(-c2ccc(-c3nc4cc(F)ccc4[nH]3)s2)c1)c1cccnc1 [TCMDC-136931] | -7.86% |
| COc1ccc(-c2cc(Nc3nc(-c4cccc(Cl)c4)nc4ccccc34)ccn2)cc1 [TCMDC-138867] | -54.58% |
| CN(C)CCN(C)Cc1ccc(-c2ccc3c(Nc4ccc(Oc5ccccc5)cc4)ccnc3c2)o1 [TCMDC-138400] | 100.2% |
| CCCC1N=C(N)N=C(N)N1c1ccc(CC)cc1 (stereo not drawn) [TCMDC-131300] | -2.095% |
| Cc1cc(F)ccc1-c1nc(NCC(O)CNCCc2ccccc2)nc2c1ccc(=O)n2-c1c(F)cccc1F (stereo not shown) [TCMDC-141784] | 98.89% |

| SMILES | % Inhibition |
| --- | --- |
| O=C(/C=C/c1ccc(Cl)c(Cl)c1)NC1CCC(CN2CCC(c3cc4ccccc4[nH]3)CC2)CC1 (stereo not shown) [TCMDC-140236] | 9.147% |
| NC(N)=Nc1nc(-c2cccc(NC(=O)NCc3ccc(OC(F)(F)F)cc3)c2)cs1 [TCMDC-139556] | 86.49% |
| Cc1ccc(NC(=O)c2ccc(CN3CCCN(CC4CCCCC4)CC3)cc2)cc1C [TCMDC-136425] | -18.57% |
| Nc1nccc2ccc(-c3cccc(OCc4ccccc4)c3)cc12 [TCMDC-133430] | 24.46% |
| CC(C)CNC(=O)c1cncc(-c2ccc(CNC3Cc4ccccc4C3)cc2)c1 [TCMDC-134241] | -1.576% |
| COc1ccc(NC(=O)c2ccc(OCCCCCCCOc3ccc(C(=O)Nc4ccc(OC)c(N5CCN(C)CC5)c4)cc3)cc2)cc1N1CCN(C)CC1 [TCMDC-139007] | 102% |
| COc1cc2nc(NCC3CCN(c4nc(N)c5cc(OC)c(OC)cc5n4)CC3)nc(N)c2cc1OC [TCMDC-138723] | 112.2% |
| CC(C)NCc1cccc(-c2cccc(-c3nc4ccccc4[nH]3)c2)c1 [TCMDC-132748] | 37.6% |
| N#Cc1ccc(-c2cnc3ccc(NCCc4cccnc4)nn23)cc1 [TCMDC-136679] | 23.92% |
| O=C(Nc1cccc(N2CCC(NCc3cnn(-c4cccc(F)c4)c3)CC2)c1)c1ccncc1 [TCMDC-124666] | 1.522% |
| CN1CCCN(Cc2ccc(-c3cccc(NC(=O)c4cccc(F)c4)c3)cc2)CC1 [TCMDC-132646] | -5.89% |
| O=S(=O)(NCCN1CCCC1)c1cccc(-c2cccc(CNCCc3cccs3)c2)c1 [TCMDC-132378] | 78.26% |
| O=C(Nc1cccc(CN2CCCN(Cc3ccsc3)CC2)c1)c1cc2ccccc2s1 [TCMDC-134612] | -54.77% |
| COc1ccc(CNC2CCN(C)CC2)cc1-c1cccc(S(=O)(=O)NCc2ccccc2)c1 [TCMDC-132267] | 106.3% |
| N#Cc1ccc2c(c1)CCN(CCC1CCC(NC(=O)/C=C/c3ccc(Cl)c(Cl)c3)CC1)CC2 (stereo not shown) [TCMDC-139792] | -12.21% |
| COc1ccc2nccc([C@@H](O)CN3CCC(NC(=O)Cn4nc(-c5ccc(C(F)(F)F)cc5)ccc4=O)CC3)c2c1 [TCMDC-141042] | -2.454% |
| Cc1cc(N[C@@H](Cc2ccccc2)C(=O)NCc2cccc(F)c2)nc(NCc2ccccc2C)n1 [TCMDC-134903] | -28.89% |
| CCN(Cc1cccc2ccccc12)c1ccc2nc(N)nc(N)c2c1 [TCMDC-137765] | -46.6% |
| CN(c1ccc(NC(=O)Nc2cc(C(C)(C)C)on2)cc1)c1ccnc(NCCN2CCOCC2)n1 [TCMDC-141706] | 2.344% |
| COCCn1ccc2c3c(N)nc(N)nc3ccc21 [TCMDC-137263] | 12.7% |
| Cc1cc(N[C@@H](Cc2ccccc2)C(=O)Nc2ccccc2)nc(NCCc2cccnc2)n1 [TCMDC-134820] | 59.14% |
| CCCc1cc(Cc2cnc(N)nc2N)cc(CCC)c1OCCCCC(=O)OCC [TCMDC-137294] | 0.6782% |
